Assay outcomes as filed in PubChem BioAssay.
RBX1-CUL1 inh: human ROC1-CUL1 E3 ligase inhibition | AID 1347404 | inhibition, % at 10 µM | in vitro K48 di-Ub FRET, acceptor:donor ratio, 45 min | 140,000 tested, 0.6% active | P62877+Q13616; in the data active = inhibition above about 25%
Target sequence (P62877 whole entry, looked up): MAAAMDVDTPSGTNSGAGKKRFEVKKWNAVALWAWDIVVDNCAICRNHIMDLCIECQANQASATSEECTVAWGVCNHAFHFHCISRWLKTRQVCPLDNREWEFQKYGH
Target sequence (Q13616 whole entry, looked up): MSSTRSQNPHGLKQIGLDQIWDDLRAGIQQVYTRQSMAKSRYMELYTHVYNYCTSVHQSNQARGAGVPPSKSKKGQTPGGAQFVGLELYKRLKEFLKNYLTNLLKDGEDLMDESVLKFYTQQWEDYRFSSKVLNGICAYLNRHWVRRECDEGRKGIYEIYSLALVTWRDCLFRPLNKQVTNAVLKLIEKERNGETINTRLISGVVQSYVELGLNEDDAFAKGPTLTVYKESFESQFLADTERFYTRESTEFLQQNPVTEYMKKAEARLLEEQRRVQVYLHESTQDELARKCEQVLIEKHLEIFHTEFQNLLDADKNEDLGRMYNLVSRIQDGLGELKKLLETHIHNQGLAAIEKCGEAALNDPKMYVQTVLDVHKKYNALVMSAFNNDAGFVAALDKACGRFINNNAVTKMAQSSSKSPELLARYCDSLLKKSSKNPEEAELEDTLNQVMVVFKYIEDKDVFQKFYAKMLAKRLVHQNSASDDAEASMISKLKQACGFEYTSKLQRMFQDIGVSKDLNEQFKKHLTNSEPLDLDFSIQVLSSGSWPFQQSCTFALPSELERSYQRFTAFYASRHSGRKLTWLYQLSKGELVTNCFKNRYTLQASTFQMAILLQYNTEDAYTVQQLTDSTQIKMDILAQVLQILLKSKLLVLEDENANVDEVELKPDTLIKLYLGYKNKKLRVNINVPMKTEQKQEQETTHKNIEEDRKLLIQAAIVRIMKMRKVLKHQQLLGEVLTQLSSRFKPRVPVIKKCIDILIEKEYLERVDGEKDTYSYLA
Numbers without * were called inactive. The entries come from a sample that favours hits as a whole.

SMILES	RBX1-CUL1 inh
CCOc1cc(/C=C2/C(=O)N(c3cccc(C(=O)O)c3)N=C2C)ccc1OCC(=O)Nc1ccccc1	36*
OC1c2ccccc2CSc2sccc21 (stereo not drawn)	49*
CCOC(=O)C(C(C)=O)C1=C(Br)C(=O)C(=O)c2ccc(Br)cc21 (stereo not drawn)	48*
O=C1NN(c2ccccc2)C(=O)/C1=C/c1ccccc1	5
C#CCOc1ccc(/C=C/c2[nH]c(=O)[nH]c(=O)c2[N+](=O)[O-])cc1OC	3
O=C1c2ccc(I)cc2C(=O)N1c1ccc([N+](=O)[O-])cc1	-3
Cc1ccc(N2C(=O)/C(=C/c3ccc(C(=O)O)cc3)SC2=S)cc1C	-3
O=C(Nc1cccc(N2CCCC2)c1)c1ccc(Oc2ccccc2)cc1	-3
CN(C)/C=C1/N=C2C=C(c3ccccc3)c3cc(Cl)ccc3N2C1=O	0
C=CCn1c(CCC(O)COCCCC)n[nH]c1=S (stereo not drawn)	-18
COc1ccc(-c2cc(-c3ccc(C)cc3)nc3sc(C(=O)Nc4ccc(F)cc4)c(N)c23)cc1OC	-11
Clc1ccc2c(NCCN3CCN(CCCCCCCN4CCN(CCNc5ccnc6cc(Cl)ccc56)CC4)CC3)ccnc2c1	27*
O=C(N=C1S/C(=C/c2cccnc2)C(=O)N1c1ccccc1)c1ccccc1	4
Cc1nn(Cc2n[nH]c(=S)n2-c2ccccc2)c(C)c1Br	1
CC(O)CNC(=O)c1ccc2nc(Cc3cccc(Cl)c3)oc2c1 (stereo not drawn)	-1
CN(C)c1nc(SCC(N)=O)nc(N(C)C)n1	7
COc1ccc(C23Oc4ccccc4C(c4ccc(F)cc4)C2C3(Cl)Cl)cc1 (stereo not drawn)	-4
CCCCn1nnc(NC(=O)Cc2ccccc2)n1	2
CCOC(=O)c1cc(-c2ccc(/C=C3/C(=O)ON=C3C)o2)ccc1Cl	-2
O=C1NN(c2ccc(Cl)c(Cl)c2)C(=O)/C1=C/c1cccc(OC(=O)c2cccs2)c1	15
O=C(O)c1ccc(-c2ccc(/C=c3/sc4n(c3=O)C(c3ccc(F)cc3)C3=C(N=4)c4ccccc4CC3)o2)cc1Cl (stereo not drawn)	58*
O=[N+]([O-])c1cc(C=Nc2c(Cl)cc(Cl)c(N=Cc3cc([N+](=O)[O-])c(O)cc3O)c2Cl)c(O)cc1O	108*
Clc1ccccc1-c1nnc2sc(/C=C/c3ccco3)nn12	96*
CCCc1nnc2sc(-c3cc4ccccc4o3)nn12	7
N#CC1C(=N)Oc2n[nH]c(-c3ccc(-c4ccccc4)cc3)c2C1c1ccccc1F (stereo not drawn)	6
SMILES	RBX1-CUL1 inh
Cc1ccc(NC(=O)/C=C/c2ccc(C)o2)c(C)c1	0
O=C(CSc1nc(-c2ccc(F)cc2)cc(C(F)(F)F)n1)N1CCc2ccccc2C1	8
O=C1/C(=C/c2ccc(Cl)cc2)COc2ccc3ccccc3c21	15
COc1ccc(C2C3=C(N=c4s/c(=C/c5ccc(C(C)C)cc5)c(=O)n42)c2ccccc2CC3)cc1 (stereo not drawn)	3
CSc1ccc(CC2(CCC(=O)NCc3cn[nH]c3-c3ccc(Cl)cc3)CCC(=O)N2)cc1 (stereo not drawn)	-4
Cc1ccc(-c2[nH]nc3c2C(c2ccc4c(c2)OCO4)C(C#N)C(=N)O3)cc1 (stereo not drawn)	1
Cc1c(C(=O)O)cccc1-c1ccc(/C=C2/SC(=O)N(Cc3cc4c(cc3Cl)OCO4)C2=O)o1	6
O=C(O)c1cccc(NC(=O)c2ccc3c(c2)C(=O)N(C2CCCCC2)C3=O)c1	26*
COc1ccc2cc(-c3ccccc3)oc2c1	-3
Cc1nc(N2CCc3ccccc32)nc2c1C(=O)CC(C)(C)C2	0
COC(=O)c1c(C(=O)OC)c2c3ccccc3cnn2c1N	7
CN=C1CC=CC=C(C(=O)/C=C/c2cc(C)ccc2C)C1=O	3
COc1ccccc1CCSc1nc2ccccc2c(=O)[nH]1	-11
O=C(O)c1ccc(/C=C2\SC(=S)N(NC(=O)c3ccccc3)C2=O)cc1	-2
COc1ccc(Cl)cc1NC(=O)c1c(NCc2ccc(C)o2)sc2c1CCCCC2	26*
CCOC(=O)C1=C(C)N=c2s/c(=C\c3cc(I)c(O)c(OC)c3)c(=O)n2C1c1ccc(OC)cc1 (stereo not drawn)	46*
CCc1ccccc1N1CC(C(=O)N2CCOCC2)CC1=O (stereo not drawn)	-6
CS(=O)(=O)N(Cc1ccc(Cl)cc1)c1ccc(C(=O)NCc2ccccc2Cl)cc1	3
COc1ccc(-c2nc3c(c(SCC(=O)Nc4ccccc4OC)n2)Cc2cccc(C)c2O3)cc1	3
CC#CCN1C(=O)NC(CCc2ccccc2)(C2CCN(Cc3ccc(OC)cc3O)CC2)C1=O (stereo not drawn)	1
CC(=O)NC1=NN(c2ccccc2)C(=O)C1N=Nc1ccccc1S(=O)(=O)O (stereo not drawn)	-1
COc1cc(C2CC(c3ccc(Cl)cc3)=Nc3ccccc3S2)cc(OC)c1OC (stereo not drawn)	-6
O=C1NN(c2ccc(Br)cc2)C(=O)/C1=C\c1ccc(-c2ccccc2)o1	-1
CC1(C)Oc2ccccc2C(=O)C1Br (stereo not drawn)	10
NS(=O)(=O)c1ccc(-c2ccc(/C=C3\C(=O)NC(=S)N(c4cccc5ccccc45)C3=O)o2)cc1	5
SMILES	RBX1-CUL1 inh
O=C(NC1(C(F)(F)F)C(=O)N=C2C1C(=O)NC(=O)N2c1ccccc1F)c1ccc(Cl)cc1 (stereo not drawn)	10
O=C(Nc1ccc2oc(-c3cccnc3)nc2c1)c1ccc(-c2ccccc2)o1	4
O=C1C=C(N2CCc3ccccc32)c2ccccc2C1=O	77*
Fc1ccc(-c2nnc3c(Cl)nc4ccccc4n23)cc1	11
CC1(C)OC(=O)C(=Cc2ccc(Nc3cc(C(F)(F)F)cc(C(F)(F)F)c3)o2)C(=O)O1	88*
CC(=O)N1CCC[C@H]1C(=O)N1CCC(CCC(=O)Nc2cccc(C)c2)CC1	9
S=C(c1ccc2ccccc2c1)N1CCCCC1	3
O=C1NN(c2ccc(Cl)c(Cl)c2)C(=O)/C1=C/c1ccc(Cl)cc1	78*
CN1C(=O)C(=NC2CCCCC2)C2c3ccccc3C(=O)c3cccc1c32 (stereo not drawn)	11
N#C/C(=C\c1ccccc1)S(=O)(=O)c1ccccc1	0
CCN(CC)CN1C(=O)S/C(=C/c2ccc(N(CC)CC)cc2)C1=O	10
CCOC(=O)c1c(NC(=O)CCN2CCCCCC2)sc2c1CCC(C)C2 (stereo not drawn)	8
COc1cccc(/C=N/NC(=O)COc2ccc(Cl)cc2)c1OCc1cccc(Cl)c1	-3
O=c1c(Cl)nc(Cl)cn1-c1ccc(Cl)c(Cl)c1	32*
CCN1C(=O)/C(=C/c2ccc(-c3ccc(Cl)c(C(=O)O)c3)o2)C(=O)NC1=S	87*
CCOC(=O)c1ccc(N2NC(=O)/C(=C/c3cccc(OC(=O)c4cccs4)c3)C2=O)cc1	67*
COc1ccc(CN2C(=O)C3C(=NC2=S)c2ccccc2CC32CCCCC2)cc1 (stereo not drawn)	-8
O=S(Cc1ccccc1Cl)c1nc(Cl)ns1 (stereo not drawn)	30*
CCOC(=O)C1=C(C)N=c2s/c(=C\c3ccc(O)cc3)c(=O)n2C1c1ccc(F)cc1 (stereo not drawn)	7
COc1ccccc1NC(=O)C1C(C)=Nc2nc(-c3ccccc3Cl)nn2C1c1ccc(O)cc1 (stereo not drawn)	-11
